Assay outcomes (PubChem)
CHX counter: affects cycloheximide protein synthesis inhibition readout, counter-screen. cell reporter, cycloheximide protein synthesis inhibition counterscreen. max response, %. actives 12% (n = 300,000). AID 2314; in the data active means max response mostly above about 13%, no sharp cut-off; inactive means mostly below about 14%; further: read at 38.3 µM for the half of the compounds with a filed dose; 0% is about no effect
LmPK inh: blocks Leishmania mexicana pyruvate kinase activity; Q27686; actives 0.37% (n = 290,000); purified LmPK, Kinase-Glo ATP luminescence, 1 h; Potency, µM (doses to about 57.5 µM), without a hit: at the highest dose activity change, negative = inhibition, actives largely listed as inhibitors; further: potency means the concentration at half of the fitted maximal effect; on the % scale 0 is the no-effect control and ±100 the full control effect
Target sequence (Q27686 whole entry, looked up): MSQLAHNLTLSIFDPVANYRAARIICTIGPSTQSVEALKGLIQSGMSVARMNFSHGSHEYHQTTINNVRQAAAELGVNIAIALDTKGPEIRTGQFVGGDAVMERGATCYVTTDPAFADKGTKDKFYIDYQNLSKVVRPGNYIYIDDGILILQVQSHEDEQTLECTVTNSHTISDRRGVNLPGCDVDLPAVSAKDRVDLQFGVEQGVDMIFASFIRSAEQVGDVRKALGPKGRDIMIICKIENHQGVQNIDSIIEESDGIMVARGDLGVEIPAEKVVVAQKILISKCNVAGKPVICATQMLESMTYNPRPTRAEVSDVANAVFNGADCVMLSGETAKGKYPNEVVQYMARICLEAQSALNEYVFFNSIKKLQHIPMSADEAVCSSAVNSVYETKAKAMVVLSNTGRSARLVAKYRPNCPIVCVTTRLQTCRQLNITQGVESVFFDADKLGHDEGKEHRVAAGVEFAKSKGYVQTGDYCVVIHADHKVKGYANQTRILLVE
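qHTS format; LmPK 0.1 nM; substrates PEP 0.5 mM and ADP 0.1 mM. One-hour room-temperature incubation, then coupled luciferase luminescence; 0.5 nM enzyme wells mark activation.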
Shiga toxin inh: Shiga toxin inhibition; actives 9.2% (n = 290,000); inhibition, % at 38.7 µM; Vero cells, Shiga toxin protein synthesis inhibition reporter; AID 2315; in the data active means inhibition mostly above about 28%, no sharp cut-off; inactive means mostly below about 43%; further: 0% is about no effect
NS1 inh: blocks influenza NS1 protein function. AID 2326. actives 0.4% (n = 270,000). Potency, µM (highest dose often 46.1 µM), inactives show top-dose activity, positive = more growth; calls by dose curve; further: potency means the concentration at half of the fitted maximal effect; actives are rising curves; nearly all actives have a fitted effect of over 50% in size
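Compounds were scored for reversing the slow growth caused by influenza A NS1 in S. cerevisiae, measured by optical density at 600 nm. Assay medium contained 2% galactose at pH 6.0; NS1-free yeast of the same strain were the positive control.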
FBPA Giardia inh: Giardia lamblia aldolase inhibition | Potency, µM (doses to about 59.6 µM), for inactives: top-dose activity, negative = inhibition, hits mostly inhibitors | purified Giardia FBPA | A8B2U2 | actives 0.71% (n = 290,000) | AID 2451; further: potency means the concentration at half of the fitted maximal effect; on the % scale 0 is the no-effect control and ±100 the full control effect; nearly all actives have a fitted effect of over 55% in size
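Giardia FBPA (40 nM reagent) was preincubated 10 min at RT with compound (up to 57.5 uM final), then substrate plus GAPDH/TPI/NAD/arsenate coupling system with diaphorase/resazurin was added; resorufin fluorescence (525/598 nm) was read after 20 min.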
* marks the source's active call; other numbers are inactive results; ? = inconclusive; . = not tested or not shown; [ ] = another dose, or the depositor's remark. Only some compounds are listed: those with a hit (about 14% of all), similar ones and a draw of the others. Unless noted, the call rests on the fitted dose curve; in most records, active means well fitted curve in the direction sought with a large enough effect; inconclusive means small, poorly fitted or top-dose-only effect, or another doubt; inactive means no such curve, though single readings can be large; an effect the other way counts as inactive or inconclusive.

SMILES	CHX counter	LmPK inh	Shiga toxin inh	NS1 inh	FBPA Giardia inh
C/C(=N\NC(N)=O)c1ccc(-n2ccnc2)cc1	-1.7	-1.7%	-9.2	.	3.1%
COc1ccccc1N(CC(=O)NC1CCCC1)C(=O)CCC(=O)Nc1ccccn1	-5.8	0.5%	51.7	1.8%	2.5%
O=C(Nc1nc2ccccc2s1)c1ccc(F)cc1	31.7*	-15.3%	81.6*	-0.2%	-11.5%
CC(=O)c1c(C)[nH]c(C(=O)CSc2nnc(C)s2)c1C	43.6*	-5.6%	91.5*	.	-22.1%
O=C(Nc1sc2c(c1-c1nc3ccccc3[nH]1)CCCC2)C1CCCC1	21.3*	1.5%	16.9	11.8%	-7.3%
Cc1nc2ccccc2c(=O)n1/N=C/c1ccc(O)c(O)c1O	-3.0	3.3%	-6.6	3.0%	7.08µM*
COc1cccc(/C=N/n2c(SC)nnc2-c2ccccc2)c1OC	-2.1	-3.8%	-15.4	-70.9%	8.0%
COc1ccc(-c2cc(C(=O)N3CCN(c4ccccn4)CC3)c3ccccc3n2)cc1	43.4*	-7.4%	74.7*	-116.4%	-1.9%
CC(C)OC(=O)CSc1nc2c(cc1C#N)CCCCC2	14.0	-1.6%	9.1	0.0%	1.0%
CCN(CC)S(=O)(=O)c1cccc(C(=O)NNC(=O)C2=NN(c3ccccc3)C(=O)CC2)c1	-3.3	2.2%	-3.7	-1.1%	-20.2%
CCC1CCCCN1CCCNC(=O)c1ccc2nc(N3CCC(C)CC3)sc2c1 (configuration not stated)	28.8*	-2.0%	90.4*	3.4%	-6.4%
C/C(N)=C(/C#N)C(=O)CN1C(=O)NC(Cc2c[nH]c3ccccc23)C1=O (configuration not stated)	12.7	-9.4%	16.9	5.2%	-8.4%
COc1cc(NC(=O)c2cc3nc(C)cc(C)n3n2)c(OC)cc1Cl	52.8*	7.3%	62.4*	11.1%	-12.7%
CC1(C)CC(=O)c2c(noc2-c2ccccc2)C1	31.2*	4.7%	57.6*	1.8%	8.1%
CC1CCC(NC(=S)NCCN(C)C)CC1 (configuration not stated)	23.4*	2.7%	44.8*	3.3%	?
Cn1ncnc1SCc1cn2cccnc2n1	-2.5	-0.9%	-30.8	-0.9%	-3.6%
COc1ccc(-c2ccc(CCC(=O)O)n2NC(=O)c2cccs2)cc1	21.9*	0.7%	0.0	6.3%	-0.6%
O=C(NNC(=O)c1ccc2ccccc2c1O)c1cccs1	12.0	3.9%	17.0	-88.5%	-3.5%
CN(C)c1cc[n+](CC(=O)Nc2ccccc2C(F)(F)F)cc1	-4.1	-1.3%	.	-12.7%	-27.2%
CCOC(=O)c1cc(C(=O)OCC)c(=O)[nH]c1SCc1ccccc1	-0.7	4.4%	.	-31.2%	1.4%
COc1ccc(S(=O)(=O)NCCc2cn3cccc(C)c3n2)cc1OC	-3.0	4.0%	1.5	1.9%	5.3%
COc1ccc(OCc2cc(C(=O)N3CCCC(O)C3)no2)c2ccccc12 (configuration not stated)	55.4*	-7.1%	121.6*	-20.1%	.
CCC[C@@H]1C[C@@H](C(=O)N[C@@H]([C@H]2O[C@H](SC)[C@H](O)[C@@H](O)[C@H]2O)[C@@H](C)O)N(C)C1	5.1	.	-5.0	.	1.9%
C[C@@H](C1[C@@H](O)CC2C3C=CC4C[C@@H](O)CC[C@]4(C)[C@H]3CC[C@@]21C)[C@@H]1CCCCN1 (some centres not stated)	.	.	.	.	1.5%
O=C(CCl)Nc1ccc(-c2ccccc2)cc1	-7.2	-2.5%	-20.6	.	0.4%
SMILES	CHX counter	LmPK inh	Shiga toxin inh	NS1 inh	FBPA Giardia inh
COC(=O)C1=C(C(=O)OC)[C@@H]2N(Cc3ccccc3)c3ccccc3[C@@]23C[C@@H](C(=O)OC)N(C(=O)NCc2ccccc2)C3=C1	.	.	.	.	-11.1%
CN(CCC#N)C(=O)COC(=O)c1c2c(nc3ccccc13)/C(=C/c1ccco1)CC2	38.4*	-8.1%	23.5	?	?
Clc1ccc(-c2nc3cc(CN4CCCCC4)ccc3o2)cc1	35.6*	3.7%	54.0*	-1.2%	1.8%
CNC(=S)Nc1ccc(Nc2ccccc2)cc1	19.5*	-0.2%	26.4	-0.9%	-2.6%
CC(C)NC(=O)CSc1nc2ccccc2n1CC(=O)N(C(C)C)C(C)C	20.4*	-5.5%	45.9*	.	5.0%
CC1(C)C(C(=O)O)N2C(=O)CC2S1(=O)=O (configuration not stated)	-0.9	.	-2.1	.	0.6%
CC(=O)Nc1cccc(NC(=O)COc2ccc3c(c2)OCO3)c1	27.5*	-7.4%	59.8*	2.4%	-10.3%
COc1ccccc1C(=O)/C=C/c1ccc(N2CCCCC2)c([N+](=O)[O-])c1	62.3*	1.8%	99.0*	18.7%	-4.8%
COCCN=C1Sc2nc3ccc(C)cc3cc2CN1Cc1ccco1	51.6*	3.6%	114.1*	-14.6%	-16.0%
N#C/C(=C\c1c[nH]c2ccccc12)C(N)=O	9.0*	6.2%	27.3	-7.9%	1.6%
CC(C)CCCC(C)CCCC(C)CCCC(C)C(=O)O (configuration not stated)	-2.7	.	20.7	.	23.0%
Cc1ccccc1C1CCCN(C(=O)c2cc(COc3c(F)cccc3F)on2)C1 (configuration not stated)	2.2	5.5%	4.9	3.6%	-2.6%
CCc1nc2ccc(C(=O)N3CCN(CC)CC3)cc2nc1CC	-3.2	-2.0%	2.6	0.9%	13.6%
CCn1cc(Br)c(C(=O)Nc2ccc(OC)cc2)n1	21.3*	-26.2%	30.1	-5.3%	-2.9%
O=c1[nH]c2ccccc2nc1/C=C/c1ccc(O)cc1	41.9*	-27.7%	69.7*	0.9%	-11.0%
O=C(O)c1ccccc1NCn1c(=S)sc2ccccc21	.	.	.	-0.3%	.
O=C(Nc1cccc(S(=O)(=O)N2CCCCC2)c1)c1ccc2ccccc2n1	25.2*	3.4%	-20.6	22.0%	-6.5%
Cn1c2ccccc2c2cc(/C=N/NC(=O)c3ccc(N)cc3)ccc21	12.6	-3.8%	24.0	-52.3%	.
COC(=O)NC(CC(C)=O)c1cccc(F)c1 (configuration not stated)	.	.	.	.	1.0%[12.9 µM]
CC(=O)N(/N=C1\Sc2ccccc2C1=O)c1ccccc1C	67.7*	-1.2%	91.1*	-49.6%	.
CCOc1ccccc1NC1=CC(=O)CC(c2ccccc2)C1 (configuration not stated)	-4.8	-1.2%	-18.1	2.2%	7.9%
COc1ccc(-c2ncncc2-c2ccc(Cl)cc2)c(O)c1	-1.9	6.4%	-8.4	-7.1%	1.4%
Cc1nn(CC(=O)Nc2cccc(Cl)c2)c(=O)c2cc(-c3ccccc3)nn12	-9.4	-3.0%	-3.0	-2.0%	.
CCNc1ncc2nc(-c3ccccc3)c(=O)n(C)c2n1	.	.	.	.	2.1%
CCN(CCS(=O)(=O)c1ccc(Cl)cc1)C(=O)Nc1ccccc1	5.2	-0.7%	3.0	0.1%	4.5%
COc1ccccc1N1C(=O)NC(=O)/C(=C\c2cnn(-c3ccccc3)c2)C1=O	13.3	0.0%	47.5*	.	-5.2%
CN[C@@H](c1ccncc1)[C@@H](NC)c1ccncc1	.	.	.	0.3%	.
COCc1cccc(NC(=O)CCc2ccccc2)c1	18.3*	-1.6%	49.2*	-9.0%	0.0%
Cc1c(Cl)c(S(N)(=O)=O)cc2c1=NC=NS=2(=O)O	.	.	.	0.0%	.
